Here are results for 8 sequences from the supplement of paper PMC6555819.

Holding throughout (experiment): PBM binding z-score (relative to random genomic background probes); higher = stronger binding; sequences stand for … in GC…GCGATTGACAGCGTAGAATGAAGG
The subject of test [1] is PPARg:RXRa DBDmut IVT, anti-RXR (DBD mutation: RXRa K156A/R161A, NR concentration 270 nM, RXRa partner concentration 90 nM). Put shortly: (§1)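 On custom Agilent 4×180K arrays, double-stranded probes with 34-nt variable regions carried direct-repeat seeds, single-nucleotide variants, half-site ablations or random human genomic background. Ligand-free nuclear receptor dimers were applied for 1 h, and binding was read with antibodies against each partner (one per run). Binding z-scores come from regression-normalized fluorescence, with the random background probes as reference.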

Test [2] has as its system PPARg:RXRa IVT, anti-PPARg (NR concentration 270 nM, RXRa partner concentration 90 nM). Put shortly: as §1
Test [3] relates to PPARg DBDmut:RXRa IVT, anti-PPARg (DBD mutation: PPARg1 K132A/R137A, NR concentration 270 nM, RXRa partner concentration 90 nM). Put shortly:
as §1

Test [4] deals with PPARg DBDmut IVT, anti-PPARg (DBD mutation: PPARg1 K132A/R137A, NR concentration 270 nM). Put shortly:
as §1

Test [5] has as its system PPARg homodimer (NR concentration 180 nM). Put shortly:
as §1

In test [6] the test system is PXR:RXRa (NR concentration 270 nM, RXRa partner concentration 90 nM). Put shortly:
as §1

The test system of test [7] is PXR homodimer (NR concentration 270 nM). Put shortly:
as §1

In test [8] the test system is RARa:RXR (NR concentration 270 nM, RXRa partner concentration 90 nM). Put shortly: as §1
Test [9] relates to RARa homodimer (NR concentration 270 nM). Put shortly: as §1
Test [10] deals with RARb:RXRa (NR concentration 270 nM, RXRa partner concentration 90 nM). Put shortly:
as §1

The test system of test [11] is RARb homodimer (NR concentration 270 nM). Put shortly: as §1
Test [12] concerns RARg:RXRa (NR concentration 270 nM, RXRa partner concentration 90 nM). Put shortly:
as §1

Test [13] has as its system RARg homodimer (NR concentration 270 nM). Put shortly:
as §1

Test [14] concerns RXRa DBDmut IVT, anti-RXR (DBD mutation: RXRa K156A/R161A, NR concentration 90 nM). Put shortly: as §1
Test [15] relates to RXRa homodimer (NR concentration 180 nM). Put shortly: as §1
The test system of test [16] is THRa:RXRa (NR concentration 90 nM, RXRa partner concentration 90 nM). Put shortly:
as §1

Test [17] deals with THRa homodimer (NR concentration 90 nM). Put shortly:
as §1

Test [18] concerns VDR homodimer (NR concentration 270 nM). Put shortly: as §1

With CAAACTAGGTCAAGGTCAAAGGCGGTTTGTGCCA, the PBM binding z-score in test [1] was 8.62; in test [2], 8.69; in [3], 1.56; in test [4] it was 1.08; in [5], 4.11; in test [6], 4.86. The PBM binding z-score worked out at 2.19 in test [7]; 5.36 in test [8]; 1.25 in [9]; 5.02 in test [10]; 5.02 in test [11]; 6.14 in test [12]. Also, the PBM binding z-score in test [13] worked out at 6.63; in test [14], 3.02; in test [15], 5.77; in test [16], 4.38; in [17], 3.55; in [18], 3.92.
With CAAACTAGGGCAAGGTCAAAGTCGGTTTGTGCCA, the PBM binding z-score was 7.65 in test [1]; 7.58 in [2]; 2.3 in test [3]; 3.24 in test [4]; 3.66 in test [5]; 4.71 in [6]. Further, the PBM binding z-score in [7] stood at 1.95; in [8], 4.96; in test [9] it was 2.12; in test [10] it was 4.14; in [11], 4.09; in test [12] it was 4.67. The PBM binding z-score in test [13] was determined as 4.49; in test [14], 2.41; in test [15] it was 4.63; in test [16] it was 3.75; in test [17], 2.34; in [18], 3.52.
With TCTATTACTTGATTAGGGCAACCGAAACAGCGGA, the PBM binding z-score in [1] was 2.08; in [2], 1.45; in test [3], 0.681; in test [4] it was 1.58; in test [5] it was 0.91; in test [6] it was 0.583. The PBM binding z-score in [7] came to 0.132; in test [8], 0.779; in test [9], 1.04; in test [10], 0.983; in test [11], 0.543; in test [12], 0.675. Further, the PBM binding z-score in test [13] came out at 0.616; in test [14], 1.1; in test [15], 0.781; in [16] it was 0.792; in test [17], 0.73; in test [18], 0.603.
TCTCGGAGGACACGAAAGTTCAGAGCTCGACATC: the PBM binding z-score was 1.71 in [1]; -0.0575 in test [2]; -0.141 in test [3]; -0.597 in test [4]; 0.949 in test [5]; 3.3 in [6]. The PBM binding z-score is 2.7 in test [7]; 1.27 in test [8]; 0.226 in test [9]; 2.78 in test [10]; 3.16 in test [11]; 2.2 in test [12]. Also, the PBM binding z-score in test [13] worked out at 3.44; in test [14], 1.32; in test [15], 1.14; in [16] it was 2.22; in test [17] it was 0.943; in test [18], 2.55.
Turning to TTACCAAGGTGAAAGGGCGTTGATGCACGCCTTG, the PBM binding z-score came out at 1.85 in test [1]; 3.87 in [2]; 0.557 in [3]; 0.204 in test [4]; 0.404 in [5]; 1.14 in [6]. The PBM binding z-score in test [7] was -0.361; in [8], 1.94; in test [9], -0.167; in test [10] it was 1.88; in test [11], 1.2; in test [12] it was 1.59. Moreover, the PBM binding z-score in test [13] was 0.688; in test [14] it was -0.264; in [15], 2.14; in test [16] it was 1.99; in [17] it was 0.369; in test [18] it was 0.227.
Regarding CTGCCTAGGTCAGGGCCAGTATAGGAGGAACGTT, the PBM binding z-score was 1 in test [1]; 1.46 in [2]; -0.75 in [3]; -0.806 in test [4]; 0.559 in test [5]; 0.208 in test [6]. The PBM binding z-score in test [7] is -0.739; in test [8], 0.901; in test [9] it was -0.655; in test [10] it was 3.38; in [11], 2.43; in test [12], 2.85. Besides, the PBM binding z-score in test [13] was 3.61; in test [14] it was -0.445; in [15], 1.25; in test [16], 1.88; in test [17], 0.182; in [18], -0.173.
Take AGAATGAGGTTAAGATCAGGCAAACAGAATACAT: the PBM binding z-score in test [1] was 2.85; in [2], 2.81; in [3] it was 0.992; in test [4], 0.64; in test [5], 0.518; in test [6], 1.33. Moreover, the PBM binding z-score in test [7] was -0.00329; in [8], 2.09; in test [9], 0.263; in [10] it was 1.92; in test [11], 0.764; in [12] it was 2.13. Also, the PBM binding z-score in [13] was 1.63; in test [14] it was 0.944; in test [15] it was 2.49; in test [16] it was 2.86; in test [17], 0.441; in test [18], 0.247.
Regarding CATACAGGGTCAGCTAGGCCAAAGTAGGGACGGC, the PBM binding z-score in [1] was 0.935; in [2], 2.57; in [3] it was 0.812; in test [4], 0.367; in test [5], 1.48; in [6], 2.55. Moreover, the PBM binding z-score turned out to be 0.23 in [7]; 3.25 in test [8]; 0.847 in test [9]; 4.14 in test [10]; 3.27 in [11]; 4.71 in test [12]. Moreover, the PBM binding z-score was 5.14 in test [13]; 1.49 in test [14]; 4.24 in test [15]; 3.16 in test [16]; 0.87 in test [17]; 2.11 in test [18].
